From ChEMBL document CHEMBL1157539, “Thousands of chemical starting points for antimalarial lead identification” (Nature, 2010) come the findings set out here.

The assay concerns Plasmodium falciparum. Kind of assay: GSK_TCMDC: Inhibition of Plasmodium falciparum 3D7 in whole red blood cells, using parasite LDH activity as an index of growth. Test compounds present at 2uM. The format is functional.
The compound `Cc1noc(-c2cccs2)c1C(=O)NCCc1cccc(Cl)c1` displayed an Inhibition of 97%.
`CC(C)(C)c1ccc(NC(=O)c2cccc(CN3CCCN(Cc4ccsc4)CC3)c2)cc1.O=C(O)C(F)(F)F` displayed an Inhibition of 96%.
In the case of `COc1ccc(C2NCCc3c2[nH]c2ccccc32)cc1CN1CCN(c2ccc(F)cc2)CC1.Cl` (configuration not stated) it was 97%; in that of `Cc1ccc(Nc2nc(C)cc(N3CCN(c4ccccc4)CC3)n2)cc1`, 93%.
`C#CCN(Cc1ccc2[nH]c(N)nc(=O)c2c1)c1ccc(C(=O)N[C@@H](CCC(=O)O)C(=O)O)cc1` returned an Inhibition of 95%.
To `Cc1nc(-c2cccc3c(NC(=O)N4CCc5cc6nccc(N7CCN(C)CC7)c6cc54)cccc23)no1.Cl` belongs 100%; to `CN(CCO)Cc1cccc(-c2ccc(NC(=O)c3cccc(C#N)c3)cc2)c1.O=C(O)C(F)(F)F`, 97%.
`O=c1cc(NCCCNCc2ccccc2-c2ccccc2)[nH]c2ccccc12` yielded an Inhibition of 88%.
`COC(=O)[C@@H](NC(=O)[C@H](Cc1ccc(OC)c(OC)c1)Nc1ccc(C#N)c2ccccc12)c1ccc(O)cc1.O=C(O)C(F)(F)F` displayed an Inhibition of 100%.
Turning to `O=[N+]([O-])c1ccc2nccnc2c1`, the Inhibition is reported as 97%.
To `O=C(Nc1ccc(Cl)cc1)NC1CCN(CCCCCNC(=O)C2CC2c2ccc(Cl)c(Cl)c2)CC1` (configuration not stated) belongs 100%; to `CCCCCN1CCC(NS(=O)(=O)c2cccc(C(=O)Nc3ccc(C(F)(F)F)cc3)c2)C1.O=C(O)C(F)(F)F` (configuration not stated), 95%.
Compound `COc1cccc2c(N/N=C/c3ccc([N+](=O)[O-])cc3)ccnc12` registered an Inhibition of 92%.
For the compound `Cc1cc(N[C@@H](Cc2ccccc2)C(=O)NCCOc2ccccc2)nc(NCc2ccccc2C)n1.O=C(O)C(F)(F)F`, the Inhibition worked out at 100%.
In the case of `Cc1cccc(NC(=O)c2ccc(C(=O)NC3CCN(CC4CCCCC4)CC3)cc2)c1.O=C(O)C(F)(F)F` it was 95%; in that of `NCCNS(=O)(=O)c1ccc(-c2ccnc3[nH]c(-c4ccncc4)cc23)cc1.O=C(O)C(F)(F)F`, 96%.
In the case of `CCOC(=O)c1nc(-c2cc(Cl)nc(Cl)c2)[nH]c1NC(=S)NCc1ccc(NS(C)(=O)=O)cc1` it was 100%.
In the case of `COc1ccc(Cn2c(Nc3cccc(C(F)(F)F)c3)nc3cc(C(=O)NC(C)C)cnc32)cc1Cl` it was 85%.
Take `CC(O)CNc1nc2ccccc2n1CC(=O)Nc1cccc(C(=O)Nc2cccc(C(F)(F)F)c2)c1` (configuration not stated): the Inhibition is 99%.
`CCC(C)NC(=O)Nc1ccc(-c2cccc(-c3nc4cccc(C)c4[nH]3)c2)cc1` (configuration not stated) gave an Inhibition of 100%.
`CCC1(CC)C(=O)N=C(N2CCCCC2)N(C)C1=O` showed an Inhibition of 89%.
In turn, `COc1ccc(C(=O)Nc2cc(Br)c3c(c2)CNCC3)cc1C(F)(F)F.Cl` registered an Inhibition of 90%.
To `Cl.O=C(NCCCCN1CCC(O)(c2ccc(Cl)cc2)CC1)c1ccc(Br)cc1` belongs 82%.
In the case of `Cn1ccnc1CNC(=O)c1ccc(-c2cccc(-c3nc4cc(C(F)(F)F)ccc4[nH]3)c2)cc1` it was 100%.
`O=C(Nc1cccc(F)c1)N1CCC(CN2CCOC(c3ccccc3)(c3ccccc3)C2)CC1`: the Inhibition is 96%.
As to `CCOc1ccc2c(=NN=Cc3cccc(Cl)c3)cc(C)[nH]c2c1`, the Inhibition stood at 93%.
To `COc1ccc2c(=NN=Cc3cccc(Cl)c3)cc(C)[nH]c2c1` belongs 100%; to `Cl.O=C(Nc1cccc2ccccc12)N1CCc2cc3nccc(N4CCN5CCC[C@H]5C4)c3cc21`, 99%; to `Nc1c(Cl)cc(C(O)CNCCCCCCOCCC=C2CCOCC2)cc1Cl` (configuration not stated), 100%.
In the case of `O=C(NC1CCN(Cc2ccccc2)CC1)c1ccc(-c2nc3cc(Cl)c(F)cc3[nH]2)s1` it was 100%; in that of `O=C(NC1CCN(Cc2ccccc2)CC1)c1cc(C(=O)NC2CCN(Cc3ccccc3)CC2)cc(C(=O)NC2CCN(Cc3ccccc3)CC2)c1`, 100%; in that of `Clc1ccc(CNc2ccnc(NCc3ccc4c(c3)OCCCO4)n2)c(Cl)c1`, 94%.
To `Cc1cc(C2CCN(CCCCNC(=O)c3ccc(-c4ccc(C#N)cc4)cc3)CC2)c(C)cc1OCCO` belongs 96%; to `O=C(Nc1ccc(Cl)cc1)N[C@H]1CCN(CCCCCNC(=O)C2CC2c2ccc(Cl)c(Cl)c2)C1` (some centres not stated), 96%.
On to `O=C(NCCCN1CCCCC1)c1ccc(Nc2nccc(Nc3ccc(Oc4ccccc4)cc3)n2)cc1`, for which the Inhibition was found to be 100%.
For the compound `Oc1cc(Nc2ccnc3cc(-c4cccc(CN5CCCCC5)c4)ccc23)c(F)cc1Cl`, the Inhibition stood at 100%.
To `CN(C)CCOc1cc(NC(=O)Nc2ccc3c(c2)CCCC3=O)ccc1I` belongs 94%.

In general, Inhibition refers to how much of the control response was suppressed. A high value points to a response far below the control.
